Molecules are shown by their SMILES. Where “and” joins values, the source holds several entries; their conditions need not be identical. Equal entries are not always repeated. Records with an inconclusive call do not appear. Values without a mark were called inactive. Calls of active or inactive are those of the source. Unless noted, calls come from the whole dose curve; as a rule, active = well fitted curve in the direction sought with a large enough effect; inconclusive = small, poorly fitted or top-dose-only effect, or another doubt; inactive = no such curve, though single readings can be large; an effect the other way counts as inactive or inconclusive.

Consider 23 compounds from PubChem BioAssay (NCATS).

Assay [1] concerns the target Cytochrome P450 2C9 (Homo sapiens) (UniProt P11712). Description: qHTS Assay for Inhibitors and Substrates of Cytochrome P450 2C9 (AID 883). Note: % is set by controls: 0 for no effect and ±100 for the full control effect; nearly all actives have a fitted effect of over 60% in size. The gist of the method:
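Inhibition of CYP2C9 is scored as loss of luminescence, with 57uM sulphaphenazole defining 100% inhibition. Substrate Luciferin-H is used at 100uM, equal to its KM; enzyme at 10nM in 25mM KPO4, 60 min at 37C with NADPH regeneration.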

In assay [2] the target is Cytochrome P450 3A4 (Homo sapiens) (UniProt P08684). Description: qHTS Assay for Inhibitors and Substrates of Cytochrome P450 3A4 (AID 884). Note: series mostly up to about 57 µM; % is set by controls: 0 for no effect and ±100 for the full control effect; nearly all actives have a fitted effect of over 50% in size. The gist of the method:
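20 nM human CYP3A4 with 25 uM Luciferin-PPXE (at KM) in 200 mM KPO4, preincubated 10 min with compound; NADPH regeneration started a 60 min RT reaction. Luciferin detected by luminescence, normalized to 57 uM ketoconazole as full inhibition.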

In assay [3] the target is Cytochrome P450 2D6 (Homo sapiens) (UniProt P10635). As to the kind of experiment: qHTS Assay for Inhibitors and Substrates of Cytochrome P450 2D6 (AID 891).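 Note: luciferin methyl ether substrate demethylated by CYP2D6 with NADPH regeneration; % is set by controls: 0 for no effect and ±100 for the full control effect; nearly all actives have a fitted effect of over 60% in size.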 The gist of the method: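 Human CYP2D6 (5 nM) with 30 uM Luciferin-ME EGE (at Km) in 100 mM KPO4, compound preincubated 10 min, then NADPH regeneration system for 60 min at room temperature. Luciferin read by luminescence; normalized to 1.43 uM quinidine.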
For orientation: In qHTS, concentration-response curves come from the screen itself.

Assay [4] deals with Cytochrome P450 2C19 (Homo sapiens) (UniProt P33261). Description: qHTS Assay for Inhibitors and Substrates of Cytochrome P450 2C19 (AID 899). Note: % is set by controls: 0 for no effect and ±100 for the full control effect; nearly all actives have a fitted effect of over 60% in size. The gist of the method:
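5nM enzyme + 10uM Luciferin-H EGE (=KM), 50mM KPO4; cpd pin-transferred, 10 min 37C; NADPH regen, 60 min 37C; stopped w/ luciferin detection reagent, 20 min; luminescence. Normalized to 57uM ketoconazole (AC100).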

A short description of assay [5]: qHTS for Inhibitors of Plasmodium falciparum (DD2) proliferation (AID 504314).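 Note: parasite DNA measured by SYBR Green fluorescence after red cell lysis; plate controls were DMSO vehicle for no effect and artemisinin wells for full effect.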 The gist of the method:
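Fluorescence read-out (ex 485/em 535 nm) of SYBR Green-stained parasite DNA quantifies intraerythrocytic growth. Cultures at 0.3% parasitemia and 2.5% hematocrit were treated for 72 h; data normalized to DMSO and 0.29 uM artemisinin wells.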

Assay [6] is described as follows: qHTS for Inhibitors of Plasmodium falciparum (GB4) proliferation (AID 504315).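 Note: 0% = DMSO vehicle and -100% = 0.29 µM artemisinin control; nearly all actives have a fitted effect of over 50% in size.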 The gist of the method:
(§1)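 Erythrocytes infected with P. falciparum line (0.3% parasitemia, 2.5% hematocrit final) incubated with compounds 72 h at 37 °C, 5% CO2; SYBR Green lysis buffer added, fluorescence read next day. Normalized to 0.29 uM artemisinin and DMSO.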

A short description of assay [7]: qHTS for Inhibitors of Plasmodium falciparum (7G8) proliferation (AID 504316).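 For activity change, negative = inhibition: series mostly up to about 6.7 µM; 0% = DMSO vehicle and -100% = 0.29 µM artemisinin full kill.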 Note: nearly all actives have a fitted effect of over 65% in size. Note: potency is the fitted concentration of half-maximal effect. The gist of the method:
as §1

Assay [8] in a line: qHTS for Inhibitors of Plasmodium falciparum (HB3) proliferation (AID 504318).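 Note: 0% = DMSO vehicle and -100% = artemisinin control; nearly all actives have a fitted effect of over 60% in size.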 The gist of the method: as §1
Assay [9] is described as follows: qHTS for Inhibitors of Plasmodium falciparum (CP250) proliferation (AID 504320).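 Note: plate controls were DMSO vehicle for no effect and 0.29 µM artemisinin control for full effect.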 The gist of the method: as §1
In assay [10] the target is Atrial natriuretic peptide receptor 1 (Homo sapiens) (UniProt P16066). Description: Natriuretic polypeptide receptor (hNpr1) antagonism - Pilot CMLD screen (AID 1347052; calls by dose curve;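 note: HEK293 cells with hNpr1 stimulated by hNppA peptide at 0.1 nM; cGMP level read as GloSensor luciferase luminescence after agonist stimulation; series mostly up to about 9.2 µM; % is set by controls: 0 for no effect and ±100 for the full control effect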).
Sequence of Atrial natriuretic peptide receptor 1 (Homo sapiens) (P16066 whole entry, looked up): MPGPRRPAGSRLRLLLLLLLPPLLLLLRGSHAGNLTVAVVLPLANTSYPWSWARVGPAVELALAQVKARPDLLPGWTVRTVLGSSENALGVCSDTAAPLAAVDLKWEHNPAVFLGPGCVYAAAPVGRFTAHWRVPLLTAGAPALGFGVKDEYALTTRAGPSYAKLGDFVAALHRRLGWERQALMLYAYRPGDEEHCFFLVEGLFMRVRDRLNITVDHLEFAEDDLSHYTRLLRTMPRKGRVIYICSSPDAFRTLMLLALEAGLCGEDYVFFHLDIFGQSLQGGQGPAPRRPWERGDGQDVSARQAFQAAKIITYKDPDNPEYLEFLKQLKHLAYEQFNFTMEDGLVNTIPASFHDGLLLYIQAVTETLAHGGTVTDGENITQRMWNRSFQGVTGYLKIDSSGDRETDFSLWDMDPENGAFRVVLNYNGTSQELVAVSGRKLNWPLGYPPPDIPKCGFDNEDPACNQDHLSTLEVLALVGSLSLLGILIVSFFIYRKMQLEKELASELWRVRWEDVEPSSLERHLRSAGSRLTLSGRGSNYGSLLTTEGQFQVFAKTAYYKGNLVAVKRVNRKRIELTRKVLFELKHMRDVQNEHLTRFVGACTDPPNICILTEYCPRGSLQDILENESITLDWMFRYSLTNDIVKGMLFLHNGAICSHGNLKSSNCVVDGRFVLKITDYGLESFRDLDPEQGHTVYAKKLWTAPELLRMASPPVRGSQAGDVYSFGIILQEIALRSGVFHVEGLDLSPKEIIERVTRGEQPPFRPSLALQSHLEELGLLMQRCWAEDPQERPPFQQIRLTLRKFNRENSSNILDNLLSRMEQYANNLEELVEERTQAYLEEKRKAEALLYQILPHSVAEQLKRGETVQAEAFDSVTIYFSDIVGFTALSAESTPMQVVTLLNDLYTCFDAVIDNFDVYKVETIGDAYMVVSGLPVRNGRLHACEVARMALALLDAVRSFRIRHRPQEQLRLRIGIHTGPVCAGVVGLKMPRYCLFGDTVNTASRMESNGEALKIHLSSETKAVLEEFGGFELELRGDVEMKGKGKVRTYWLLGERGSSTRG

Sequence of Cytochrome P450 2C19 (Homo sapiens) (P33261 whole entry, looked up): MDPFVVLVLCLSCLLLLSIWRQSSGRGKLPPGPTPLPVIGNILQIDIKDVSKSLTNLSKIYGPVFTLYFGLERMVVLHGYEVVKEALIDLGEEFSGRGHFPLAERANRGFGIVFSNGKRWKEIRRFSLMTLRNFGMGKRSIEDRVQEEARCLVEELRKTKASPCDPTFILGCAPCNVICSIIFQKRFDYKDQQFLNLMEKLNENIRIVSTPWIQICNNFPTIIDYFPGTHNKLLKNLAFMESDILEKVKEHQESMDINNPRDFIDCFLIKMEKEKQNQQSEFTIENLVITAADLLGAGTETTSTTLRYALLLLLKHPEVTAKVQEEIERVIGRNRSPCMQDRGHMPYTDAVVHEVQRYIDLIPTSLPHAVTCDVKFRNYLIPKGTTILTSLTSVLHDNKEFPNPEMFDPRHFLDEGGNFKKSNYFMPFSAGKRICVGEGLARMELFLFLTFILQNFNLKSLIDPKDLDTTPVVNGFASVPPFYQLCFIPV
Sequence of Cytochrome P450 3A4 (Homo sapiens) (P08684 whole entry, looked up): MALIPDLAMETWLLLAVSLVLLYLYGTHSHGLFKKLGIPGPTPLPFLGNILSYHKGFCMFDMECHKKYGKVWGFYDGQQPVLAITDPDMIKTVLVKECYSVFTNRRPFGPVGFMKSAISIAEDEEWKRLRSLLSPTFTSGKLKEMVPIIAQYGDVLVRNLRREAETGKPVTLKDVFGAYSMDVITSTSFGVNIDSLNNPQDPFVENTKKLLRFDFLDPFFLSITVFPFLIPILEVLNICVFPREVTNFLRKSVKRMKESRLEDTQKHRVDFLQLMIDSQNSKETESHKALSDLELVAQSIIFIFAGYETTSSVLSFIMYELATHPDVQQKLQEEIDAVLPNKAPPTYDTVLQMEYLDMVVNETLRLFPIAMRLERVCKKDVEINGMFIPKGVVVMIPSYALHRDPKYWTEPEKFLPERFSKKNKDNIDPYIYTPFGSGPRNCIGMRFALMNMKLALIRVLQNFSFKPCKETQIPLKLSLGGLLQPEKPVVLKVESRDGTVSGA
Sequence of Cytochrome P450 2C9 (Homo sapiens) (P11712 whole entry, looked up): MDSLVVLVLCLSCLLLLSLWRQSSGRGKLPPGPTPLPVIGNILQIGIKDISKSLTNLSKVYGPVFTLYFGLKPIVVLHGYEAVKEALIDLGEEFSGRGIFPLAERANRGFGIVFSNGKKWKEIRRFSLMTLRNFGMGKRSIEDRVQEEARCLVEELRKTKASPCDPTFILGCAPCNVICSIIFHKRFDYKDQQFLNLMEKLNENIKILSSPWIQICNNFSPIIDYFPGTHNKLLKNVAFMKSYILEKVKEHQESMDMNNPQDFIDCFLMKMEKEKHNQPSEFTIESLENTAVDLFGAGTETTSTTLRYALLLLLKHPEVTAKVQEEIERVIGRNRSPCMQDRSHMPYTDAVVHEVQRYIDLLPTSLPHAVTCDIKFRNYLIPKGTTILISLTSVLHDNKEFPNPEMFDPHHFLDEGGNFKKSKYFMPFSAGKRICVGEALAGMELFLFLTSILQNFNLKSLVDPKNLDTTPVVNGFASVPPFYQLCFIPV
Sequence of Cytochrome P450 2D6 (Homo sapiens) (P10635 whole entry, looked up): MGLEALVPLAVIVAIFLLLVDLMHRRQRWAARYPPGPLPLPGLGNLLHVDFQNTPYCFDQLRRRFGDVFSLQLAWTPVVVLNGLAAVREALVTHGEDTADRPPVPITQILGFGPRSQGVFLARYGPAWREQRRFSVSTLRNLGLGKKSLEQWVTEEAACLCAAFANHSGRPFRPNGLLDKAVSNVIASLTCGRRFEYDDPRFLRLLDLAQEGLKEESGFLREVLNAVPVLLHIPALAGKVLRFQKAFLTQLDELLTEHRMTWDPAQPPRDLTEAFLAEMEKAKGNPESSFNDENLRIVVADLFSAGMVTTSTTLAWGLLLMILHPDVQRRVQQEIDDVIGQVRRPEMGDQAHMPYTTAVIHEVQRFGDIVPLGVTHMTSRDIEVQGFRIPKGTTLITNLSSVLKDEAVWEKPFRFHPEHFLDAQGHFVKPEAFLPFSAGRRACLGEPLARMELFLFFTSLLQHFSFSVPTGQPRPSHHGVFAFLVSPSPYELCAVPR

As for `CC1=C(C)CC(c2ccccc2)C(C(=O)c2ccccc2O)C1` (stereo not drawn), the activity change, negative = inhibition in assay [1] is -27.8% [at 11.4 µM]; in assay [2], -21.6% [at 11.4 µM]; in assay [3] it was 6.86% [at 11.4 µM]. The activity, negative = inhibition in assay [4] is -23.3% [at 11.4 µM]. The Potency result in assay [5], in assay [6], in assay [7], in assay [8], in assay [9] and in assay [10] was “inactive” each time.

For `CCCNC(=O)OC[C@H]1O[C@H](CCON=C2C[C@@H](O)[C@@H](O)[C@@H]3[C@H]4C(=O)N(CC)C(=O)[C@@H]4CC[C@H]23)C=C[C@H]1Oc1ccc(OC)cc1`, the Potency result in assay [5], in [6], in [7], in assay [9] and in assay [10] was “inactive” throughout.

On to `COC(=O)C(C(C)=O)C(=O)C(Cc1ccccc1)NC(=O)OCc1ccccc1` (stereo not drawn), for which the activity change, negative = inhibition is 2.74% [at 11.4 µM] in assay [1] and -1.19% [at 11.4 µM] in assay [3]. Moreover, in [4], the activity, negative = inhibition was -11.9% [at 11.4 µM]. Further, the Potency entry in assay [5], in assay [6], in assay [7], in [8], in assay [9] and in [10] was “inactive” throughout.

As for `COC(=O)N[C@@H](c1ccco1)C(C(C)=O)C(=O)OC` (stereo partly drawn), the Potency entry in [5], in assay [6], in assay [7], in assay [8], in assay [9] and in assay [10] was “inactive” in each case.

With `C=C(C)C(=O)C=CCCCC=CC(=O)OCC`, the Potency entry in assay [5], in [6], in assay [7], in [8], in assay [9] and in assay [10] was “inactive” throughout.

Consider `Cc1c(O)ccc2c1OCO2`, for which the activity change, negative = inhibition was -0.37% [at 11.4 µM] in [1] and -1.17% [at 11.4 µM] in assay [3]. The activity, negative = inhibition in assay [4] is 39.4% [at 11.4 µM]. Besides, the Potency entry in [5], in [6], in assay [7], in assay [8], in assay [9] and in assay [10] was “inactive” in each case.

Turning to `C[C@@H]1C=CCCO[C@]12C(=O)N(Cc1ccc(Br)cc1)c1cccc(Br)c12`, the Potency entry in assay [5], in assay [6], in assay [7], in [8], in assay [9] and in [10] was “inactive” each time.

`C=CCC1(c2ccccc2)Oc2ccccc2-c2nc3cc(Cl)c(Cl)cc3nc21` (stereo not drawn): the activity change, negative = inhibition is -6.17% [at 11.4 µM] and 38.3% [at 11.4 µM] in assay [1]; -17.8% [at 11.4 µM] and -22.2% [at 11.4 µM] in assay [2]; 2.78% [at 11.4 µM] and 6.33% [at 11.4 µM] in assay [3]. In addition, the activity, negative = inhibition in assay [4] is 39.4% [at 11.4 µM] and 70.5% [at 11.4 µM]. For the same compound, the Potency entry in assay [5], in assay [6], in [7], in assay [8], in assay [9] and in [10] was “inactive” throughout.

As for `CC(C)(C)OC(=O)NCCCC1=CC2=CC(=O)C(C)(O)C(=O)C2=CO1` (stereo not drawn), the Potency result in assay [5], in assay [6], in assay [7], in assay [8], in assay [9] and in assay [10] was “inactive” throughout.

Turning to `C=CCOC(=O)C(C(C)=O)[C@@H](NC(=O)OC)c1cccc(F)c1` (stereo partly drawn), the Potency result in assay [5], in assay [6], in [7], in [8], in assay [9] and in assay [10] was “inactive” in each case.

Turning to `COC(=O)CCC(=O)OC1(C)C(=O)C2=COC(c3ccc(OC)cc3)=CC2=C(Br)C1=O` (stereo not drawn), the Potency entry in assay [5], in assay [6], in assay [7], in assay [9] and in assay [10] was “inactive” throughout.

Take `CCN1C(=O)NC(c2ccco2)C(C(C)=O)=C1C` (stereo not drawn): the Potency entry in assay [5], in [6], in assay [7], in assay [9] and in assay [10] was “inactive” in each case.

As for `CCN1C(=O)[C@@H]2[C@H]3[C@H](O)[C@H](O)CC(=NOC[C@@H](O)[C@H]4O[C@@H]5OC(C)(C)O[C@H]5[C@@H]4O)[C@@H]3CC[C@H]2C1=O`, the Potency entry in assay [5], in assay [6], in [7], in assay [9] and in assay [10] was “inactive” throughout.

Turning to `COC(=O)CC1c2ccccc2C=C(C2CC2)N1C(=O)OC` (stereo not drawn), the Potency entry in assay [5], in assay [6], in assay [7], in assay [9] and in assay [10] was “inactive” in each case.

Regarding `COc1ccc2c(c1)O[C@@H](c1ccc3c(c1)OCO3)[C@H](OC(=O)Nc1ccc(OC(F)F)cc1)C2=O`, the Potency entry in [5], in assay [6], in assay [7], in assay [9] and in [10] was “inactive” each time.

Take `CCN1C(=NCC(C)C)N[C@@H](CCc2ccccc2)[C@H](C(=O)OC)[C@H]1C`: the Potency entry in [5], in assay [6], in assay [7], in [9] and in [10] was “inactive” throughout.

On to `COc1ccc(-c2nc3c(c4c2C[C@H](c2ccccc2)OC4)CN(C(=O)c2ccco2)CC3)c(C)c1`, for which, in assay [5], the activity, negative = inhibition is -2.96% [at 1.12 µM]. In addition, the Potency result in assay [6], in [9] and in assay [10] was “inactive” throughout. Also, the Potency in [7] was 1690 nM (active).

Regarding `COC(=O)CCCC1=CC2=C(c3ccccc3)C(=O)C(C)(OC(=O)C3CCCC3)C(=O)C2=CN1Cc1ccc(OC)cc1` (stereo not drawn), the activity, negative = inhibition in assay [5] was 1.81% [at 1.12 µM]. The Potency entry in assay [6], in [7], in [9] and in assay [10] was “inactive” in each case.

Consider `CCCCn1c(C)cc2c(c1=O)[C@H]1O[C@](c3ccsc3)(Cc3cc(OC)c(OC)cc31)O2`, for which the Potency entry in [5], in assay [6], in assay [7], in assay [9] and in [10] was “inactive” each time.

On to `CC1=C[C@@H](C)OC2(C1)C(=O)N(Cc1ccc(Br)cc1)c1cccc(Br)c12` (stereo partly drawn), for which the Potency entry in assay [5], in assay [6], in [7], in assay [9] and in assay [10] was “inactive” each time.

With `CCOC(=O)CN1C(=O)[C@]2(OCCC=C[C@@H]2C)c2ccccc21`, the Potency result in assay [5], in [6], in assay [7], in [9] and in [10] was “inactive” each time.

Turning to `COc1ccc(COC(=O)NN=C2C[C@@H](O)[C@@H](O)[C@@H]3[C@H]4C(=O)N(C5CCCCC5)C(=O)[C@@H]4CC[C@@H]23)cc1`, the Potency result in assay [5], in assay [6], in assay [7], in assay [9] and in assay [10] was “inactive” throughout.

On to `COC(=O)C=P(c1ccccc1)(c1ccccc1)c1ccccc1`, for which the Potency entry in assay [5], in [6], in assay [7], in assay [9] and in [10] was “inactive” in each case.
